Inconclusive results are not listed. Activity calls are given as the source filed them. Unless noted, calls follow the shape of the full dose curve.
Legend:
[1] = qHTS for Inhibitors of the Functional Ribonucleoprotein Complex (vRNP) of Lassa (LASV) Arenavirus: LASV Primary Screen - GLuc reporter signal (AID 1347082; calls by dose curve; tested in HEK293 reporter line; also: nearly all actives have a fitted effect of over 60% in size)
[2] = qHTS for Inhibitors of the Functional Ribonucleoprotein Complex (vRNP) of Lassa (LASV) Arenavirus: Viability assay - alamar blue signal for LASV Primary Screen (AID 1347083; calls by dose curve; tested in HEK293 reporter line; also: nearly all actives have a fitted effect of over 80% in size)
[3] = qHTS for Inhibitors of the Functional Ribonucleoprotein Complex (vRNP) of Lymphocytic Choriomeningitis Arenaviruses (LCMV): Viability assay - alamar blue signal for LCMV Primary Screen (AID 1347085; calls by dose curve; tested in HEK293 reporter line; also: nearly all actives have a fitted effect of over 80% in size)
[4] = target: Nucleoprotein (Lymphocytic choriomeningitis virus (strain Armstrong)) (UniProt P09992); test: qHTS for Inhibitors of the Functional Ribonucleoprotein Complex (vRNP) of Lymphocytic Choriomeningitis Arenaviruses (LCMV): LCMV Primary Screen - GLuc reporter signal (AID 1347086); also: nearly all actives have a fitted effect of over 70% in size

Measured: Potency
Potency is read from the fitted curve at half-maximal effect.

Chain of Nucleoprotein (Lymphocytic choriomeningitis virus (strain Armstrong)) (P09992 whole entry, looked up): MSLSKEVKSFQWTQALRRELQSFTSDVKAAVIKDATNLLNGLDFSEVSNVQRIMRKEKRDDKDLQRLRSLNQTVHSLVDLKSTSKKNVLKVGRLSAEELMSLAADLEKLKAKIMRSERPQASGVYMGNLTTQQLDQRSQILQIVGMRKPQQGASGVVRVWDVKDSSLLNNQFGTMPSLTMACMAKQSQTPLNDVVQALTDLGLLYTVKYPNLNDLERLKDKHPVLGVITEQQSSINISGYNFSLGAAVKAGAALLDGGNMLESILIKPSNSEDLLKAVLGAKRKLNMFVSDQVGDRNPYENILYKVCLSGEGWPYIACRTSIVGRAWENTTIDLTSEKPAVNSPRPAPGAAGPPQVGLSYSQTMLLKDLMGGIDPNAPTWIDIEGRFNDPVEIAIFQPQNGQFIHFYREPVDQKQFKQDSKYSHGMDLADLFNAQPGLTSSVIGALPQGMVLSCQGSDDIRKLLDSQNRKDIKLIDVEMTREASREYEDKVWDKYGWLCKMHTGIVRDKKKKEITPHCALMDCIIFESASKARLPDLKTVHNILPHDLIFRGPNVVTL

COC(=O)c1ccc(NC(C)=O)cc1OC
inactive: [1] | [2] | [3] | [4]

CC1(C)O[C@@H]2C[C@H]3[C@@H]4CCC5=CC(=O)C=C[C@]5(C)[C@@]4(F)[C@@H](O)C[C@]3(C)[C@]2(C(=O)CO)O1
inactive: [1] | [2] | [3] | [4]

CC(CC(C#N)(c1ccccc1)C(C)C)N(C)C (stereo not given)
inactive: [1] | [2] | [3] | [4]

CCCCCCCC(=O)OCC(COC(=O)CCCCCCC)OC(=O)CCCCCCC
inactive: [1] | [2] | [3] | [4]

COc1cccc2c1C(=O)c1c(O)c3c(c(O)c1C2=O)C[C@@](O)(C(C)=O)C[C@H]3O[C@H]1C[C@H](N)[C@H](O)[C@H](C)O1
active: [1] 1220 nM | [2] 153 nM | [3] 153 nM | [4] 273 nM

NS(=O)(=O)c1cc(Cl)c(Cl)c(S(N)(=O)=O)c1
inactive: [1] | [2] | [3] | [4]

O=C(O)c1cc(O)c(O)c(O)c1
inactive: [1] | [2] | [3] | [4]

CC(=O)[C@H]1CC[C@H]2[C@@H]3C[C@H](C)C4=CC(=O)CC[C@]4(C)[C@H]3[C@@H](O)C[C@]12C
inactive: [1] | [2] | [3] | [4]

CC(C)(C(=O)c1cccnc1)c1cccnc1
inactive: [1] | [2] | [3] | [4]

COc1cc(OC)c(C(=O)CCCN2CCCC2)c(OC)c1
inactive: [1] | [2] | [3] | [4]

Cc1cc(NS(=O)(=O)c2ccc(N)cc2)nc(C)n1
inactive: [1] | [2] | [3] | [4]

CC(C)CCOC(=O)c1ccc(N(C)C)cc1
inactive: [1] | [2] | [3] | [4]

CCCCCCCCCCC[C@@H](C[C@@H]1OC(=O)[C@H]1CCCCCC)OC(=O)[C@H](CC(C)C)NC=O
inactive: [1] | [2] | [3] | [4]

O=C(CCOCCOCCOCCOCCC(=O)Nc1c(I)cc(I)c(C(=O)O)c1I)Nc1c(I)cc(I)c(C(=O)O)c1I
inactive: [1] | [2] | [3] | [4]

CCCc1nn(C)c2c(=O)[nH]c(-c3cc(S(=O)(=O)N4CCN(C)CC4)ccc3OCC)nc12
inactive: [1] | [2] | [3] | [4]

O=C(O)CNC(=O)c1ccccc1
inactive: [1] | [2] | [3] | [4]

O=C(O)c1cc(=O)[nH]c(=O)[nH]1
inactive: [1] | [2] | [3] | [4]

CC(C)(Oc1ccc(C2CC2(Cl)Cl)cc1)C(=O)O (stereo not given)
inactive: [1] | [2] | [3] | [4]

CCN(CC)CC#CCOC(=O)C(O)(c1ccccc1)C1CCCCC1 (stereo not given)
inactive: [1] | [2] | [3] | [4]

Cc1c(N(C)CS(=O)(=O)O)c(=O)n(-c2ccccc2)n1C
inactive: [1] | [2] | [3] | [4]

CC(=O)N/N=C/c1ccc([N+](=O)[O-])o1
inactive: [1] | [2] | [3] | [4]

CN=C(NC#N)NCCSCc1csc(N=C(N)N)n1
inactive: [1] | [2] | [3] | [4]

CCS(=O)(=O)CCn1c([N+](=O)[O-])cnc1C
inactive: [1] | [2] | [3] | [4]

O=C(CO)[C@@H](O)[C@H](O)[C@@H](O)CO
inactive: [1] | [2] | [3] | [4]

c1ccc(-c2nc[nH]c2-c2ccccc2)cc1
inactive: [1] | [2] | [3] | [4]

NS(=O)(=O)c1cc(-c2nn[nH]n2)c(NCc2cccs2)cc1Cl
inactive: [1] | [2] | [3] | [4]

Cc1ccc(S(=O)(=O)NC(=O)NC2CCCCC2)cc1
inactive: [1] | [2] | [3] | [4]

Cc1cn([C@@H]2O[C@H](CO)[C@@H](O)[C@H]2F)c(=O)[nH]c1=O
inactive: [1] | [2] | [3] | [4]

O=C(O)CCC(=O)O
inactive: [1] | [2] | [3] | [4]

NCc1ccc(S(N)(=O)=O)cc1
inactive: [1] | [2] | [3] | [4]

Nc1ccc(S(N)(=O)=O)cc1
inactive: [1] | [2] | [3] | [4]

OC[C@H]1O[C@@H](n2cnc3c2NC=NC[C@H]3O)C[C@@H]1O
inactive: [1] | [2] | [3] | [4]

Nc1ccc(C(=O)O)cc1
inactive: [1] | [2] | [3] | [4]

CC(C)(C)C(=O)Oc1ccc(S(=O)(=O)Nc2ccccc2C(=O)NCC(=O)O)cc1
inactive: [1] | [2] | [3] | [4]

CC=CC1=C(C(=O)O)N2C(=O)[C@H](NC(=O)[C@H](N)c3ccc(O)cc3)[C@@H]2SC1
inactive: [1] | [2] | [3] | [4]

— PubChem BioAssay (NCATS)
